These results are taken from PubChem BioAssay (EPA / NIEHS).

Structures are written as SMILES. Some structures have more than one record in an assay (separate samples or runs), and their calls can disagree. The source made the active and inactive calls. How the source made its calls: active means hit-call score of the fitted dose curve at least 0.9, where 1 is the maximum; inactive means score below 0.9.

Read-out in this assay: Human Leukocyte Antigen - DR isotype (HLADR), HLA-DRA (gene 3122)
Put plainly: BSK_BE3C_HLADR: BioMAP Diversity Plus: BE3C Assay for Human Leukocyte Antigen - DR isotype (HLADR) Biomarker Activity (AID 2283032). As to conditions: primary human bronchial epithelial cells; actives raise or lower the signal. The protocol:
BSK_BE3C is a cell-based, multiplexed-readout assay that uses bronchial epithelial cell, a human lung primary cell, with measurements taken at 24 hours after chemical dosing in a 96-well plate.BSK_BE3C_HLADR is an assay component measured in the BSK_BE3C assay. It measures HLA-DR antibody related to regulation of gene expression using ELISA technology.Data from the assay component BSK_BE3C_HLADR was analyzed into 1 assay endpoint. This assay endpoint, BSK_BE3C_HLADR, was analyzed with bidirectional fitting relative to DMSO as the negative control and baseline of activity. Using a type of binding reporter, gain or loss-of-signal activity can be used to understand changes in the signaling as they relate to the gene HLA-DRA. Furthermore, this assay endpoint can be referred to as a primary readout, because this assay has produced multiple assay endpoints where this one serves a signaling function. To generalize the intended target to other relatable targets, this assay endpoint is annotated to the cell adhesion molecules intended target family, where the subfamily is MHC Class II.
The levels of cell surface (or secreted, indicated by the prefix "s") biomarker endpoints were measured by ELISA. Overt cytotoxicity to cells in confluent adherent cultures (all systems other than the BT system) was assessed by measuring total protein levels using sulforhodamine B (SRB) staining in parallel cultures at the time of biomarker measurements, indicated as SRB endpoints. For proliferation assays for adherent cell types, individual cell types are cultured at sub-confluence and relative cell numbers quantified by SRB staining at time points optimized for each system (48 h: 3C and CASM3C systems; 72 h: BT and HDF3CGF systems; 96 h: SAg system). SRB was performed by staining cells with 0.1% SRB after fixation with 10% TCA and reading wells at 560 nm.Viability and proliferation of PBMC (T cells) was quantified by Alamar Blue reduction for the SAg and BT systems. For PBMC viability (referred to as PBMC Cytotoxicity within the assay endpoint names), cells were plated (75,000/well in a 96-well plate) and then chemical samples added for 1 h before addition of activators, SEB and TSST-1 (20 ng/mL final concentration each). Cells were incubated for 90 h. Then, Alamar Blue (20 uL/well) (Invitrogen, Cat DAL1100) was added for 6 h, and the plates were read with a fluorescence microplate reader at 546/580 nm (excitation/emission). For PBMC proliferation, cells were plated and activated as above but incubated for only 16 h prior to addition of Alamar Blue. Plates were read after 6 h.
For the compound `Nc1ccc(N)cc1`, the result was inactive.
Still for that read-out and setting: with `Cc1c([N+](=O)[O-])c(C)c([N+](=O)[O-])c(C(C)(C)C)c1[N+](=O)[O-]` the entry was “inactive”.
Regarding `CCOC(=O)C(SP(=S)(OC)OC)c1ccccc1` (stereo not given), the outcome was inactive.
Still for that read-out and setting: under `O=[N+]([O-])c1ccc(Nc2ccccc2)cc1` stands “inactive”.
As to `O=c1oc2ccccc2c(O)c1C(CC(O)c1ccc(-c2ccc(Br)cc2)cc1)c1ccccc1` (stereo not given), the AC50 was 5.4 µM (active).
On to `Oc1cc(Cl)c(Cl)cc1Cl`, for which the outcome was inactive.
Same read-out and setting: with `Oc1ccc(Cc2ccc(O)cc2)cc1` the entry was “inactive”; with `COCC(=O)N(c1c(C)cccc1C)[C@H](C)C(=O)OC`, “inactive”.
Same read-out and setting: with `CCC(C)(C#N)N=NC(C)(C#N)CC` (stereo not given) the entry was “inactive”.
With `CCCCCCCCCCCCc1cccc(S(=O)(=O)O)c1`, the AC50 was 17.6 µM (active).
Still for that read-out and setting: with `[Cl][Sn]([c]1ccccc1)([c]1ccccc1)[c]1ccccc1` the figure was 0.0934 µM (active).
Same read-out and setting: with `CN(C)C(=S)S` the figure was 25.1 µM (active); with `CC(C)N(C(=O)CCl)c1ccccc1`, 20 µM (active).
As for `OCCCCO`, the result was inactive.
Still for that read-out and setting: with `N#Cc1cccnc1` the entry was “inactive”.
Consider `O=C(O)COc1cc(Cl)c(Cl)cc1Cl`, for which the outcome was inactive.
Take `Cc1cc(C(C)(C)c2ccc(O)c(C)c2)ccc1O`: the AC50 was 10 µM (active).
For `Cc1cc(Cl)ccc1OC(C)C(=O)O` (stereo not given), the result was inactive.
With `Cc1ccccc1OP(=O)(Oc1ccccc1)Oc1ccccc1`, the AC50 was 11.5 µM (active).
The same measure, in the same setting: with `O=C1C=CC(=O)c2ccccc21` the figure was 3.32 µM (active).
Turning to `O=S(=O)(c1ccc(Cl)cc1)c1cc(Cl)c(Cl)cc1Cl`, the result was inactive.
On the same count and under the same terms, with `Clc1cccc(Cl)c1Cl` the entry was “inactive”; with `Clc1cccc(Cl)c1`, “inactive”.
As to `COc1ccccc1N`, the outcome was inactive.
Consider `CCN(CC)C(=O)C(Cl)=C(C)OP(=O)(OC)OC`, for which the outcome was inactive.
With `O=C(O)C1(c2ccc3c(c2)OC[C@H](Cc2ccc(-c4ccccc4)cc2)[C@H]3O)CCCC1`, the AC50 is 7.34 µM (active).
In the case of `CC(C)(COCC1CO1)COCC1CO1` (stereo not given), the result was inactive.
Still for that read-out and setting: under `CCOP(=S)(OCC)OP(=S)(OCC)OCC` stands “inactive”; under `Oc1cccc(-c2ccccc2)c1`, “inactive”.
As for `CCOC(=O)CC(=O)CCl`, the AC50 is 20 µM (active).
In the case of `CCCCN(CCCC)C(=S)[S-].CCCCN(CCCC)C(=S)[S-].[Ni+2]`, the outcome was inactive.
In the case of `CC1(C)[C@H](C(=O)O[C@H](C#N)c2cccc(Oc3ccccc3)c2)[C@@H]1/C=C(\Cl)C(F)(F)F`, the AC50 was 0.0141 µM (active) and the outcome was inactive.
Regarding `Oc1c(Cl)cc(Cl)cc1Cl`, the result was inactive.
On the same count and under the same terms, under `NC(=O)CCl` stands “inactive”; under `CCCCCCCCCCCCN(C)C`, “inactive”.
Regarding `Cc1ccc2nc3sc(=O)sc3nc2c1`, the AC50 is 5 µM (active).
As to `OCCN(CCO)CCO`, the result was inactive.
`CC(C)(C)c1cc([N+](=O)[O-])cc(C(C)(C)C)c1O`: the result was inactive.
Take `O=C(CCl)NCO`: the outcome was inactive.

The AC50 is the midpoint of the concentration-response curve, whichever way the signal moves.
